In the library only some 3% were active in any assay of this set; here they are far more common.
TRAIL sens C8: viability loss with TRAIL in NB7+C8 cells, primary screen, TRAIL sensitizer project, cell-based, ATPlite luminescence; 1% of 360,000 active; inhibition (viability loss, TRAIL sensitization), % at 10 µM;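 active means compounds causing at least 50% loss of cell viability in the single-dose screen, relative to plate controls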
SENP7 inh: SENP7 protease inhibitors, primary screen, biochemical, luminescence, uHTS. Sentrin-specific protease 7 (Homo sapiens), Q9BQF6. recombinant SENP7, Z-RLRGG-aminoluciferin luminescence, 40 min. inhibition, % at 5 µM. 1.5% of 330,000 active. AID 434973, 2010;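 active means inhibition above about 50% at the single test dose, limit read from the data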
SENP6 inh: SENP6 protease inhibitors, primary screen, biochemical, luminescence, uHTS. AID 2599, 2010. Recombinant SENP6 catalytic domain, aminoluciferin luminescence. 1.8% of 330,000 active. Sentrin-specific protease 6 (Homo sapiens), Q9GZR1. inhibition, % at 10 µM;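 active means inhibition above about 50% at the single tested dose, limit read from the data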
Target sequence (Q9GZR1 628-1112 limits assumed): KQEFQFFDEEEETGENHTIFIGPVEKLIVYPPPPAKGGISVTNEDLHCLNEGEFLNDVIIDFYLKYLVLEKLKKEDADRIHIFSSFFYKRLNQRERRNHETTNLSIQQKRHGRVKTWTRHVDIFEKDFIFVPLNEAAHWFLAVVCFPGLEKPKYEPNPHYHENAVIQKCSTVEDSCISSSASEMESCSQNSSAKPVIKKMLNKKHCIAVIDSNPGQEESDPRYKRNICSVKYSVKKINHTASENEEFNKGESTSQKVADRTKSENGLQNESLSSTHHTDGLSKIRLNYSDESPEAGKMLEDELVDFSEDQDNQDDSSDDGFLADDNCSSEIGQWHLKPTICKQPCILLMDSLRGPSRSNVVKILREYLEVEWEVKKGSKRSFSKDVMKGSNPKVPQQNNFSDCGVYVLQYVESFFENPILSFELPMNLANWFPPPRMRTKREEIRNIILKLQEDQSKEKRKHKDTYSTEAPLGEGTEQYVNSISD
SENP8 block-1: human SENP8 protease inhibitors, primary screen, biochemical, fluorescence, Nedd8 protein substrate, uHTS; Sentrin-specific protease 8 (Homo sapiens), Q96LD8; inhibition, % at 20 µM; 0.64% of 360,000 active; recombinant SENP8; in the data active means inhibition mostly above about 40%, no sharp cut-off; inactive means mostly below about 27%
PPC-1+TRAIL kill: compounds killing PPC-1 cancer cells with TRAIL present, primary screen, TRAIL potentiator project, ATPLite luminescence, uHTS; 0.41% of 220,000 active; cell killing (% activity), % at 4 µM or 5 µM; PPC-1 cells + TRAIL, ATPLite viability luminescence;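 active means cell killing above 50% in the first pass at 4 µM, then a duplicate retest at 5 µM averaging 50% or more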
SENP8 block-2: SENP8 protease inhibitors, primary screen, biochemical, luminescence; Sentrin-specific protease 8 (Homo sapiens), Q96LD8; purified SENP8, Z-RLRGG-aminoluciferin cleavage; inhibition, % at 10 µM; 1.2% of 330,000 active; AID 2540, 2010; in the data active means inhibition above about 50%
SENP8 confirm: SENP8 protease inhibitors, retest, confirmation, biochemical, luminescence, single concentration; shares compounds with SENP7 inh; Recombinant SENP8, Z-RLRGG-aminoluciferin luminescence, 60 min; inhibition, % at 12.5 µM; 40% of 6,200 active; AID 488912, 2010;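 active means mean inhibition across replicates above about 50%, limit read from the data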
SENP6 conf: SENP6 protease inhibitors, confirmation, biochemical, luminescence, single concentration. shares compounds with SENP7 inh. recombinant SENP6, Z-RLRGG-aminoluciferin luminescence. inhibition, % at 12.5 µM. 58% of 6,200 active. AID 488915, 2010
SENP7 confirm: SENP7 protease inhibitors, retest, confirmation, biochemical, luminescence, single concentration; 69% of 6,200 active; inhibition, % at 12.5 µM; AID 488917, 2010; shares compounds with SENP7 inh; recombinant SENP7, Z-RLRGG-aminoluciferin luminescence, 40 min
Casp3 SENP sel: caspase-3 protease inhibitors, confirmation, selectivity assay for SENP inhibitor project, biochemical, single concentration. AID 488918, 2010. inhibition, % at 12.5 µM. purified caspase-3, Z-DEVD-aminoluciferin luminescence, 60 min. shares compounds with SENP7 inh. 60% of 6,200 active;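 active means mean inhibition above about 50%, limit read from the data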
Luc interf: interferes with luciferase luminescence in SENP counter-screen; AID 488919; Pre-incubated SENP8/Z-RLRGG-aminoluciferin, luciferase luminescence interference; shares compounds with SENP7 inh; 39% of 6,200 active; inhibition, % at 12.5 µM;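 active means mean inhibition above about 50% when retested at one dose, limit read from the data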
Each line names hits and unclear results; the compound was inactive in the other large screens (follow-up assays come after a bar, where shown).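 How the source made its calls, unless noted: active means mean inhibition above about 50% in the one-dose retest (limit read from the data); inactive means the rest.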

CC(=O)NCc1ccc(-c2csc(-c3cccs3)n2)cc1	SENP6 inh 62 (no result: PPC-1+TRAIL kill) | SENP8 confirm inactive | SENP6 conf inactive | SENP7 confirm 73 | Casp3 SENP sel inactive | Luc interf 57
COc1ccc(-c2nc3ccccc3s2)cc1NC(C)=O	none
Cc1cccnc1Nc1nc(-c2ccc(O)cc2)cs1	SENP7 inh 94, SENP6 inh 93, SENP8 block-2 96 | SENP8 confirm 96 | SENP6 conf 98 | SENP7 confirm 102 | Casp3 SENP sel 89 | Luc interf 97
O=C(Oc1ccc2ccccc2c1)c1ccccc1	SENP6 inh 83, SENP8 block-2 71 | SENP8 confirm 74 | SENP6 conf 86 | SENP7 confirm 95 | Casp3 SENP sel 66 | Luc interf 70
O=[N+]([O-])c1ccccc1NCCNc1ncc(C(F)(F)F)cc1Cl	none
Cc1ccc(/C=N/NC(=O)c2ccncc2)s1	none
Cc1nc(NC(=O)c2ccc(Br)o2)sc1C	SENP7 inh 81, SENP6 inh 86, SENP8 block-2 63 | SENP8 confirm 73 | SENP6 conf 78 | SENP7 confirm 95 | Casp3 SENP sel 89 | Luc interf inactive
Cc1ccnc(NC(=O)c2ccc(Cl)s2)c1	SENP7 inh 72, SENP6 inh 76, SENP8 block-2 67 (no result: PPC-1+TRAIL kill) | SENP8 confirm 76 | SENP6 conf 75 | SENP7 confirm 93 | Casp3 SENP sel 86 | Luc interf 77
CC(C)(C)OC(=O)CNC(=O)c1[nH]cnc1C(=O)Nc1ccc(Cl)cc1	none
Cc1ccc(/C(N)=N/OC(=O)CCC2CCCCC2)cc1	none
COCCNC(=O)C1CCCN(C(=O)c2ccc3c(c2)C(C)(C)CCC3(C)C)CC1 (stereo not given)	none (no result: SENP7 inh, SENP6 inh, PPC-1+TRAIL kill, SENP8 block-2)
Cc1ccc(NC(=O)C(=O)Nc2ccc(C)cn2)nc1	none
CCNC(=O)C1(C)CCCN(C(=O)CCc2cccs2)C1 (stereo not given)	none (no result: SENP7 inh, SENP6 inh, PPC-1+TRAIL kill, SENP8 block-2)
N=c1oc2cc(O)ccc2cc1C(=O)Nc1ccc(F)cc1	SENP7 inh 98, SENP6 inh 96, SENP8 block-2 92 (no result: PPC-1+TRAIL kill) | SENP8 confirm 91 | SENP6 conf 94 | SENP7 confirm 100 | Casp3 SENP sel 84 | Luc interf 62
COc1cccc(NC(=O)CN(C)C(=O)c2csc3c2CCCC3)c1	none (no result: PPC-1+TRAIL kill)
COc1cccc2cc(C(=O)c3ccccc3)oc12	SENP7 inh 62, SENP6 inh 73, SENP8 block-2 61 | SENP8 confirm inactive | SENP6 conf 60 | SENP7 confirm 84 | Casp3 SENP sel 61 | Luc interf 64
COc1ccc(-c2nc3ccccc3c(=O)[nH]2)cc1	TRAIL sens C8 66, SENP7 inh 61, SENP6 inh 52 (no result: PPC-1+TRAIL kill) | SENP8 confirm inactive | SENP6 conf inactive | SENP7 confirm 77 | Casp3 SENP sel inactive | Luc interf inactive
COc1ccc(OC)c(NC(=O)/C=C/c2ccccc2[N+](=O)[O-])c1	none
O=C(CNc1ccc(Br)cc1)c1ccccc1	SENP6 inh 71 | SENP8 confirm inactive | SENP6 conf inactive | SENP7 confirm inactive | Casp3 SENP sel inactive | Luc interf inactive

High-throughput results as filed in PubChem BioAssay.
